Source: PubChem BioAssay
Where “and” joins values, the source holds several entries; their conditions need not be identical. Identical values can stand only once. Inconclusive results are not listed. For some of these results: Entries with a potency or affinity are not part of this list. A structure can be active in one record and inactive in another. Calls of active or inactive are those of the source.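 Rule for the calls, unless noted: active = compounds whose cell count with miR-34 switched on is under 0.7 times the count with it off; inactive = the rest.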

Assays:
[1] = P. berghei load reduction in hepatocytes – cell-based, HepG2, luciferase luminescence, HepG2 viability, primary screen (AID 624349; in the data active = parasite load remaining mostly below about 12%, no sharp cut-off; inactive = mostly above about 10%;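 note: 100% = mean of DMSO negative control wells on the same plate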); conditions: P. berghei liver stage in HepG2, luciferase luminescence, concentration not given here; parasite load remaining: stronger effect = lower value; viability: measured here: HepG2 viability without parasites
[2] = viability loss with induced miR-34 in A549 – imaging, A549 dox-inducible miR-34, nuclei and caspase counts, primary screen (AID 1347080); conditions: A549 miR-34 inducible, Hoechst nuclei count, 48 h
[3] = MELAS cybrid and Rieske KO viability enhancers – cell-based, MELAS cybrids, Rieske KO mouse fibroblasts, CellTiter-Glo, primary screen (AID 1508586;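 active = mean z-score across replicates of 1.96 or higher in either the MELAS or the Rieske mutant cell line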;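 note: z relative to plate mean and SD of compound and empty wells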); conditions: low glucose
[4] = system: Hepatitis C virus NS3 helicase; experiment: blockers of NS3h binding to ssDNA – biochemical, fluorescence polarization, LOPAC1280 library, primary screen (AID 687035; in the data active = inhibition above about 37%); conditions: Purified HCV NS3 helicase, Cy5-dT15 ssDNA binding fluorescence polarization; stronger effect = higher value; concentration not given here
[5] = compounds altering Cy5-DNA-NS3h complex signal – biochemical, LOPAC1280, artefact control for HCV NS3 helicase inhibitor project (AID 687037; call rule not given here); conditions: Cy5-DNA-NS3h complex fluorescence interference counterscreen
[6] = blockers of polyQ-driven CASP3 activation – cell-based (AID 1583); conditions: polyglutamine-induced caspase-3 activation, cell assay; stronger effect = higher value;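 tested at 10 µM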
[7] = yeast 75Q aggregation reduction – 75Q-TubU reporter (AID 1593); conditions: Yeast 75Q polyglutamine aggregation reporter
[8] = restoration of touch response, mutant HTT neurons – whole organism, C. elegans mechanosensory neurons, N-terminal huntingtin (AID 1599); conditions: C. elegans polyQ-huntingtin mechanosensory neurons, stronger effect = higher value
[9] = blockers of cytochrome c efflux from mitochondria – biochemical, purified mitochondria (AID 1603); conditions: stronger effect = lower value;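 note: mouse liver mitochondria challenged with calcium chloride; signal normalized to the plate average as 100%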
[10] = polyglutamine aggregate formation blockers (AID 1604); conditions: polyglutamine-induced protein aggregation inhibition assay; stronger effect = higher value; tested at 2.5 µM
[11] = glutamate transport activators, MN-1 cells, MN-1 cell line (AID 1612); conditions: MN-1 motor neuron cells, stronger effect = higher value;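 note: tested at 1 µM final; 0% = mean of DMSO vehicle wells on each plate; positive means more glutamate uptake than control and negative means less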
[12] = GFP-Q80 aggregate reduction, neuronal-like cells, cell-based, NGF-treated PC12, GFPQ80 (AID 1614); conditions: PC12 NGF-treated GFP-polyQ80 inclusion reduction;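 note: lower means fewer inclusions and 0 means no inclusions at all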
[13] = 75Q-TubH aggregate inhibition, S. cerevisiae, yeast (AID 1616); conditions: S. cerevisiae 75Q-TubH polyglutamine aggregation suppression; stronger effect = higher value
[14] = galactose survival enhancers in mitochondrial complex I cybrids – cell-based, galactose medium, ATP luminescence, primary screen (AID 1645843;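 active = z-score of at least 1.8 in each of two replicates, scored against plate mean and spread of sample wells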;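 note: positive z means more ATP and so rescue of galactose-driven cybrid death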); conditions: complex I mutant cybrid cells, 72 h, stronger effect = higher value
[15] = target: ATP-dependent translocase ABCB1 (Homo sapiens) (UniProt P08183); experiment: P-glycoprotein substrate transport blockade – cell-based (AID 377; in the data active = fluorescence slope change above about 50%); conditions: MDR1-expressing cells, fluorescent substrate accumulation slope; stronger effect = higher value; concentration not given here
Sequence of ATP-dependent translocase ABCB1 (Homo sapiens) (P08183 whole entry, looked up): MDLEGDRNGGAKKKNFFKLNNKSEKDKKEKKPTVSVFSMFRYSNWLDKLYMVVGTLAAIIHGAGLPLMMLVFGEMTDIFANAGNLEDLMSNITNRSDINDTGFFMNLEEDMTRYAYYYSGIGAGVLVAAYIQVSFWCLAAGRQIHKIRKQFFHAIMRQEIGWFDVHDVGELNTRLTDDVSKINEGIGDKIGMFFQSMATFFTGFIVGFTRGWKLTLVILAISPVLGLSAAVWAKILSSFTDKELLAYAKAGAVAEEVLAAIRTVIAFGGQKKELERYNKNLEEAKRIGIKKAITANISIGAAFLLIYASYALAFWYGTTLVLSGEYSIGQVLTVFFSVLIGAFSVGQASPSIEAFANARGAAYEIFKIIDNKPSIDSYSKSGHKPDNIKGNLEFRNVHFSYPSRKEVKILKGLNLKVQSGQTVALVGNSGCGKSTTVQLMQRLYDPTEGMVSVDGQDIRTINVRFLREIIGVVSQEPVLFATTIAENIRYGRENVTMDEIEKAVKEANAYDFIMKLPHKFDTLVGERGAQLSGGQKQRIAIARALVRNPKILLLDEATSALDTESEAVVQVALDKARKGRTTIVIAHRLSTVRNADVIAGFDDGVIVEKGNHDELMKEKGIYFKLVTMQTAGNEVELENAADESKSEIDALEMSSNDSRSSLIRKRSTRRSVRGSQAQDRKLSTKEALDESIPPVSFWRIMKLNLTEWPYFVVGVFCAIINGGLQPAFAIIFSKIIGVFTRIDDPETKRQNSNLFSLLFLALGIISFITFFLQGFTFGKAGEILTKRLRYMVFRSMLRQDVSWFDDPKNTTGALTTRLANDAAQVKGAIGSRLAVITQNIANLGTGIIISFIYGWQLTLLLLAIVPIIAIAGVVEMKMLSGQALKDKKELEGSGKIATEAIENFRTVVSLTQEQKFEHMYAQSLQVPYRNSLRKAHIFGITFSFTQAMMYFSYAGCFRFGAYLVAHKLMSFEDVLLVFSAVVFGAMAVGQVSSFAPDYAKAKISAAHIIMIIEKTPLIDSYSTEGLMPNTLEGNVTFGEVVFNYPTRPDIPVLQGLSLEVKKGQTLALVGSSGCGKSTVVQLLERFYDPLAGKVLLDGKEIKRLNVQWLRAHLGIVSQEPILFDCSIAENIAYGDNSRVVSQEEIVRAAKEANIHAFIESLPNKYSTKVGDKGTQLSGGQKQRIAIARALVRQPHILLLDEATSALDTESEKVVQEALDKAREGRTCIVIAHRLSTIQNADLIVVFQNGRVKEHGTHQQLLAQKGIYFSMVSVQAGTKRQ

[16] = target: NAD(+) hydrolase SARM1 (Homo sapiens) (UniProt Q6SZW1); experiment: blocking NAD cleavage by SARM1 SAM-TIR – cell lysate, NAD-Glo luminescence (AID 1508614;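 active = compound whose remaining NAD level is above about 45 nM, limit read from the data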;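 note: higher remaining NAD means stronger inhibition of SARM1 NADase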); conditions: SAM-TIR HEK293T lysate NADase, at 1 µM, stronger effect = higher value
Sequence of NAD(+) hydrolase SARM1 (Homo sapiens) (Q6SZW1 whole entry, looked up, the tested form may be a part): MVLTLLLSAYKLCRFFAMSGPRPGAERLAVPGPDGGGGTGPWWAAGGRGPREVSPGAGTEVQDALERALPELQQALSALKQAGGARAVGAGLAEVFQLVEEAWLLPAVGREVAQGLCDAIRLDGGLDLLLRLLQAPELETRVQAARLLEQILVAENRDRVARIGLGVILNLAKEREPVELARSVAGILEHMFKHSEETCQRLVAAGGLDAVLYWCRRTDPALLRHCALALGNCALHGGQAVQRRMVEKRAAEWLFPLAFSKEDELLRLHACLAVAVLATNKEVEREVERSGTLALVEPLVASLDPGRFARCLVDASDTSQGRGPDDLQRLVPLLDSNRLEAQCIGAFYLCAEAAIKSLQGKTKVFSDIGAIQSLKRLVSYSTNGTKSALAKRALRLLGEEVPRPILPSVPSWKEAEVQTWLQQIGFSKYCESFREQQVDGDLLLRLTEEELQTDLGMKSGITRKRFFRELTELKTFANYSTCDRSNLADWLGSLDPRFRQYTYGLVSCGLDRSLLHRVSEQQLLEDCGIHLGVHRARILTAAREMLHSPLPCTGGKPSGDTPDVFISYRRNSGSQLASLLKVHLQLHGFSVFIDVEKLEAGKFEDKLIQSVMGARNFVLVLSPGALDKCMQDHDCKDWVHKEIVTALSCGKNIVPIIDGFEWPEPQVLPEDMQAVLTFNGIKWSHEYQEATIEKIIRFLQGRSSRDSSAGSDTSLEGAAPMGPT

[17] = target: Mitogen-activated protein kinase 7 (Homo sapiens) (UniProt Q13164); experiment: Gal4-ERK5 driven luciferase induction – cell-based, HTS, primary screen (AID 1508626;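 active = luciferase signal above three times the same-plate solvent-only control wells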;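 note: luciferase driven by Gal4-ERK5 fusion binding five Gal4 sites before minimal TATA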); conditions: HeLa Gal4-ERK5 transactivation, 18 h, at 5 µM, stronger effect = higher value
Sequence of Mitogen-activated protein kinase 7 (Homo sapiens) (Q13164 whole entry, looked up, the tested form may be a part): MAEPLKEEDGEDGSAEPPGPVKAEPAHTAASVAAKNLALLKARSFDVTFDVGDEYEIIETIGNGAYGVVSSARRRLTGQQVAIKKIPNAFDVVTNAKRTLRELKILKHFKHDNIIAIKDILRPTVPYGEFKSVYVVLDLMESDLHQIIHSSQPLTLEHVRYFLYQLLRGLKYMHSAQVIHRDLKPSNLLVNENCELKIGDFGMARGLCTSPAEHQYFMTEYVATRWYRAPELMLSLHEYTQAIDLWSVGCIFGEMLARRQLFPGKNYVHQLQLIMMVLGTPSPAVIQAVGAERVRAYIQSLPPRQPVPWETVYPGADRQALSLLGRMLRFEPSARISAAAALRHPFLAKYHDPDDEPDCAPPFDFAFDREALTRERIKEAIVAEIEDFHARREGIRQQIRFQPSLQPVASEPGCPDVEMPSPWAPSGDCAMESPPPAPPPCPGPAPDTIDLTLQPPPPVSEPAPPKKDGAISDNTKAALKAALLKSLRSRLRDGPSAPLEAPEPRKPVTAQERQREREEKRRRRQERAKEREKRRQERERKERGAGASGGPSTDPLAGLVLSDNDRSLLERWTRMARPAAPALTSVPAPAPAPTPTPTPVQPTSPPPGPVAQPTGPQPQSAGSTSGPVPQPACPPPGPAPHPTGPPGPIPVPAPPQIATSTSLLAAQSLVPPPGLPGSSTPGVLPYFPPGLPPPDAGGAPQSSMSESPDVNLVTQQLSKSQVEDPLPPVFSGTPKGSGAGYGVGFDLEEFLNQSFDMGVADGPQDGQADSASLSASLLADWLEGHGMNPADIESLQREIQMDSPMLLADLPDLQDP

[18] = liver-stage malaria parasite load reduction – cell-based, known kinase inhibitor set, luminescence, hepatoma host viability (AID 624392; call rule not given here;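 note: infected cells incubated roughly two days before readout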); conditions: Plasmodium liver stage in hepatoma cells, luciferase luminescence, concentration not given here; liver cell % of control: measured here: host liver cell viability; parasite % of control: stronger effect = lower value
[19] = stronger effect = lower value, cell number ratio, induced over uninduced
[20] = measured here: relative caspase fold change +Dox/-Dox
[21] = measured here: total cells with miR-34 induction, stronger effect = lower value
[22] = measured here: total cells without miR-34 induction
[23] = MELAS cybrid survival, CellTiter-Glo 48 h, stronger effect = higher value
[24] = Rieske KO mouse fibroblast survival, CellTiter-Glo 72 h

CO[C@@]1(NC(=O)[C@H](C(=O)O)c2ccc(O)cc2)C(=O)N2C(C(=O)O)=C(CSc3nnnn3C)CO[C@@H]21
parasite load remaining [1]: 81.8% (inactive)
viability [1]: 98.4%
fold change [2, 19]: 0.861 (inactive)
fold change [2, 20]: 1.17
cell count [2, 21]: 8980
cell count [2, 22]: 10400
z-score [3, 23]: 0.452 (inactive)
z-score [3, 24]: -0.352

CCc1c(C(=O)NCCc2ccc(N3CCCCC3)cc2)[nH]c2ccc(Cl)cc12
inhibition [4]: 0% (inactive)
fluorescence ratio (interference) [5]: 1 (inactive)
fold change [2, 19]: 0.939 (inactive)
fold change [2, 20]: 0.558
cell count [2, 21]: 7490
cell count [2, 22]: 7980
z-score [3, 23]: 0.376 (inactive)
z-score [3, 24]: -0.206

CN=C(N)NCCCC(N)C(=O)O (stereo not given)
inhibition [6]: 9.27%
score [7]: 2.21
rescue above control [8]: -4.19
cytochrome c release ratio [9]: 0.94
inhibition of aggregation [10]: -4.76%
glutamate uptake change [11]: 3.17%
inclusion score [12]: 2
aggregation suppression score [13]: 1.06
fold change [2, 19]: 0.944 (inactive)
fold change [2, 20]: 1.42
cell count [2, 21]: 9430
cell count [2, 22]: 9990
z-score [14]: 1.06 (inactive)

C=C1CC[C@H](O)C/C1=C/C=C1\CCC[C@]2(C)[C@@H]([C@H](C)CCCC(C)C)CC[C@@H]12
fluorescence slope change [15]: 59.6% (active)
parasite load remaining [1]: 130% (inactive)
viability [1]: 106%
fold change [2, 19]: 0.889 (inactive)
fold change [2, 20]: 1.52
cell count [2, 21]: 8940
cell count [2, 22]: 10100
remaining NAD [16]: 10 nM (inactive)
luciferase signal [17]: 48 AU (inactive)

C[C@H](Cn1cnc2c(N)ncnc21)OCP(=O)(O)O
fold change [2, 19]: 0.942 (inactive)
fold change [2, 20]: 0.901
cell count [2, 21]: 9100
cell count [2, 22]: 9660
remaining NAD [16]: 10 nM (inactive)

CC1(C)S[C@@H]2[C@H](NC(=O)[C@@H](N)c3ccc(O)cc3)C(=O)N2[C@H]1C(=O)O
inhibition [6]: 1.98%
score [7]: 1.39
rescue above control [8]: 1.27
cytochrome c release ratio [9]: 1.03
inhibition of aggregation [10]: 54.5%
glutamate uptake change [11]: 1.23%
inclusion score [12]: 2
aggregation suppression score [13]: 1.15
parasite load remaining [1]: 98.1% (inactive) and 66.2% (inactive)
viability [1]: 75% and 90.3%
fold change [2, 19]: 0.918 (inactive)
fold change [2, 20]: 1.48
cell count [2, 21]: 11000
cell count [2, 22]: 12000

COc1ccc(C(=O)c2ccc(C)cc2)c(O)c1
fold change [2, 19]: 0.81 (inactive)
fold change [2, 20]: 1.2
cell count [2, 21]: 4460
cell count [2, 22]: 5510
remaining NAD [16]: 10 nM (inactive)

CCN(CC)CCNC(=O)c1c(C)[nH]c(C=C2C(=O)Nc3ccc(F)cc32)c1C
liver cell % of control [18]: 117% and 132% and 81.2%
parasite % of control [18]: 0.0958% (inactive) and 0.227% (active) and 376% (inactive)
fold change [2, 19]: 0.743 (inactive)
fold change [2, 20]: 1.2
cell count [2, 21]: 2230
cell count [2, 22]: 3000
z-score [3, 23]: -0.621 (inactive)
z-score [3, 24]: -1.61
